Assay results from PubChem BioAssay AID1159580 (chemical genetic matrix, 2015).
Where “and” joins values, the source holds several entries; their conditions need not be identical. Equal entries are not always repeated. Among all 5,500 compounds or so, about 2,000 (36%) were called active. Roughly 18% stayed inconclusive and do not appear here. Rule as the data show it: active = normalized growth mostly below about 0.91 (no sharp cut-off); inconclusive = no clear call, values can overlap the other calls; inactive = mostly above about 0.92. The list shows a part of the results.

Experiment: chemical genetic growth profiling, strain panel (AID 1159580);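 also: tested at 20 µM; growth read once vehicle control cultures reached saturation at 30 °C; 1 = growth at the plate median or of vehicle wells; lower values mean less growth of the strain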
Conditions: S. cerevisiae deletion strains, growth OD

Measured: normalized growth

CCn1cc(C(=O)O)c(=O)c2cnc(N3CCNCC3)nc21
inactive: locus YAL021C, strain ccr4, active compounds read low 1.02 | locus YAL026C, strain drs2, active compounds read low 1.03 | locus YAL030W, strain snc1, active compounds read low 1.03 | locus YBL061C, strain skt5, active compounds read low 1.04 | locus YBR009C, strain hhf1, active compounds read low 1.02 | locus YBR021W, strain FUR4, active compounds read low 0.997 | locus YBR023C, strain chs3, active compounds read low 1.03 | locus YBR171W, strain sec66, active compounds read low 1.04 | locus YBR229C, strain ROT2, active compounds read low 0.98 | locus YBR231C, strain swc5, active compounds read low 0.998 | locus YBR279W, strain paf1, active compounds read low 1.01 | locus YCL011C, strain gbp2, active compounds read low 1.04 | locus YCL016C, strain dcc1, active compounds read low 1.01 | locus YCL029C, strain bik1, active compounds read low 0.987 | locus YCL069W, strain vba3, active compounds read low 1.02 | locus YCR088W, strain abp1, active compounds read low 1.02 | locus YDL005C, strain med2, active compounds read low 1 | locus YDL035C, strain GPR1, active compounds read low 1.01 | locus YDL040C, strain nat1, active compounds read low 1 | locus YDL074C, strain BRE1, active compounds read low 1.06 | locus YDL101C, strain DUN1, active compounds read low 0.994 | locus YDL134C, strain PPH21, active compounds read low 0.986 | locus YDL185W, strain tfp1, active compounds read low 0.985 | locus YDL192W, strain arf1, active compounds read low 0.985 | locus YDR001C, strain nth1, active compounds read low 1.01 | locus YDR069C, strain doa4, active compounds read low 1.02 | locus YDR101C, strain arx1, active compounds read low 1.01 | locus YDR137W, strain rgp1, active compounds read low 1 | locus YDR159W, strain sac3, active compounds read low 0.945 | locus YDR162C, strain NBP2, active compounds read low 0.992 | locus YDR195W, strain ref2 0.975 | locus YDR297W, strain sur2, active compounds read low 1 | locus YDR318W, strain mcm21, active compounds read low 1.01 | locus YDR334W, strain swr1, active compounds read low 1.02 | locus YDR335W, strain msn5, active compounds read low 1.01 | locus YDR388W, active compounds read low 0.993 | locus YDR392W, strain spt3, active compounds read low 0.959 | locus YDR502C, strain sam2, active compounds read low 1 | locus YEL003W, strain gim4, active compounds read low 1.02 | locus YEL037C, strain rad23, active compounds read low 1.01 | locus YEL061C, strain CIN8 (second series), active compounds read low 1 | locus YEL061C, strain CIN8, active compounds read low 0.995 | locus YER015W, strain faa2, active compounds read low 1.02 | locus YER016W, strain bim1, active compounds read low 1.02 | locus YER110C, active compounds read low 0.987 | locus YER111C, strain swi4, active compounds read low 1.02 | locus YER155C, strain BEM2 (second series), active compounds read low 0.981 | locus YER155C, strain BEM2, active compounds read low 0.983 | locus YER167W, strain BCK2, active compounds read low 0.987 | locus YFR010W, strain ubp6, active compounds read low 1 | locus YGL078C, strain dbp3, active compounds read low 1 | locus YGL086W, strain mad1, active compounds read low 1.01 | locus YGL167C, strain pmr1, active compounds read low 1.01 | locus YGL173C, strain kem1, active compounds read low 1 | locus YGL227W, strain vid30, active compounds read low 1.01 | locus YGL240W, strain doc1, active compounds read low 0.988 | locus YGL248W, strain PDE1, active compounds read low 1 | locus YGL253W, strain hxk2, active compounds read low 1.04 | locus YGR078C, strain PAC10, active compounds read low 1.05 | locus YGR135W, strain pre9, active compounds read low 0.963 | locus YGR252W, strain gcn5, active compounds read low 1 | locus YHR013C, strain ard1, active compounds read low 1.04 | locus YHR027C, strain rpn1, active compounds read low 1.01 | locus YHR030C, strain SLT2, active compounds read low 0.983 and 1.06 | locus YHR079C, strain IRE1 (second series), active compounds read low 0.992 | locus YHR079C, strain IRE1, active compounds read low 1.03 | locus YHR094C, strain hxt1, active compounds read low 0.984 | locus YHR129C, strain ARP1, active compounds read low 0.986 | locus YHR142W, strain chs7, active compounds read low 1.04 | locus YHR200W, strain rpn10, active compounds read low 0.988 | locus YIL066C, strain RNR3, active compounds read low 1.01 | locus YIL073C, strain SPO22, active compounds read low 0.961 | locus YIL125W, strain kgd1, active compounds read low 0.993 | locus YIR030C, strain dcg1, active compounds read low 0.986 | locus YJL092W, strain hpr5, active compounds read low 1.02 | locus YJL095W, strain BCK1 (second series), active compounds read low 1 | locus YJL095W, strain BCK1, active compounds read low 1.03 and 1.04 | locus YJL115W, strain asf1, active compounds read low 1 | locus YJL129C, strain trk1, active compounds read low 1.04 | locus YJL134W, strain LCB3, active compounds read low 0.983 | locus YJL154C, strain vps35, active compounds read low 1.03 | locus YJL164C, strain tpk1, active compounds read low 1.05 | locus YJL166W, strain qcr8, active compounds read low 1.02 | locus YJL168C, strain set2, active compounds read low 0.99 | locus YJL187C, strain SWE1 (second series), active compounds read low 1.02 | locus YJL187C, strain SWE1, active compounds read low 1.02 | locus YJR043C, strain POL32, active compounds read low 1 | locus YJR066W, strain TOR1, active compounds read low 1
